# MOR-DOR inv ag-1: inverse agonists of MOR-DOR heterodimerization, primary screen, cell-based, luminescence; cell-based MOR-DOR heterodimer luminescence, inverse agonism; AID 504357, 2011; inhibition, % at 9.3 µM; actives 0.21% (n = 340,000); in the data active = inhibition above about 22%, passing the limit was not always enough;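 also: 0% = cells with DMSO and 100% = wells without cells with DMSO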
# Target sequence (P35372 whole entry, looked up): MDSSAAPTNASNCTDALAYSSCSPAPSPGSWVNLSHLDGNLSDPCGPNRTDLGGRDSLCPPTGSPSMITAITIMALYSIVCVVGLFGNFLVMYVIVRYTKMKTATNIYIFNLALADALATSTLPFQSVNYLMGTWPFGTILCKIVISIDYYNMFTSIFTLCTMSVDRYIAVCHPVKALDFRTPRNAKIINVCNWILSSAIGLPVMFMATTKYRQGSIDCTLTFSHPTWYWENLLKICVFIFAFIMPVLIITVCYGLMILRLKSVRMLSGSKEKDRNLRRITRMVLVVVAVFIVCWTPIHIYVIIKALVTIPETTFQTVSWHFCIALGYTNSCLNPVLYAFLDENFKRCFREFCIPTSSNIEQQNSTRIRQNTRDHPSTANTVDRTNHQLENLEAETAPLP
# Target sequence (P41143 whole entry, looked up): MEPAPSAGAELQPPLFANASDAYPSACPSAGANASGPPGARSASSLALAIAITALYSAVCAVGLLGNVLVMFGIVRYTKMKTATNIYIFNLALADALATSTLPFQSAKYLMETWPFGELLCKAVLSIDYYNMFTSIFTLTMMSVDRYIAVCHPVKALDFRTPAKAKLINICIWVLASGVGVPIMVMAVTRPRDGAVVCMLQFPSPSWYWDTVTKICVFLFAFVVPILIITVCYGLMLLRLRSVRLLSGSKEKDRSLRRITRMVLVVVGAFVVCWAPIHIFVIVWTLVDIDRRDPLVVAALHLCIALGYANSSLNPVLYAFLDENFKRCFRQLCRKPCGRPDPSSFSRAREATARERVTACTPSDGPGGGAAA
# OPRM1-OPRD1 ag: agonists of OPRM1-OPRD1 heterodimerization, primary screen, cell-based, luminescence; activation, % at 9.3 µM; actives 0.3% (n = 340,000); cells; in the data active = activation above about 18%;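 also: 0% = vehicle-treated cells and 100% = reference agonist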
# HTR5A ag ctr: HTR5A agonists in luminescence cell assay, primary screen, counter-screen for OPRM1-OPRD1 heterodimer agonist project, full-deck HTS; actives 0.61% (n = 340,000); 5-hydroxytryptamine receptor 5A (Homo sapiens), P47898; activation, % at 9.3 µM; cell-based; in the data active = activation mostly above about 9.5%, no sharp cut-off; inactive = mostly below about 7.6%;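 also: 0% = cells with vehicle only and 100% = reference agonist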
# HTR5A inv ag: HTR5A inverse agonists in luminescence cell assay, primary screen, counter-screen for OPRM1-OPRD1 heterodimer inverse agonist project, full-deck HTS | AID 504634, 2011 | inhibition, % at 9.3 µM | actives 0.083% (n = 340,000) | HTR5A cell line, inverse agonism; in the data active = inhibition mostly above about 23%, no sharp cut-off; inactive = mostly below about 18%;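 also: 0% = cells with DMSO and 100% = no-cell wells with DMSO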
# MOR-DOR inv ag-2: inverse agonists of MOR-DOR heterodimerization, counter-screen for HTR5A inverse agonist project, cell-based, luminescence; shares compounds with HTR5A inv ag; U2OS counter-screen cells, complementation luminescence; inhibition, % at 9.3 µM; 190 tested, under 10 active;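 also: 0% = cells with DMSO and 100% = wells without cells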
# HTR5A inv conf: HTR5A inverse agonists, retest of hits, confirmation, cell-based, luminescence. inhibition, % at 9.3 µM. shares compounds with HTR5A inv ag. AID 504916, 2011. HTR5A-expressing cells, inverse agonism. 190 tested, under 10 active;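 also: 0% = cells with DMSO and 100% = no cells with DMSO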
# The depositor's hits bear a star; i = inactive; nt = no result given. A selection: hits, their analogues and other compounds. The true share with any hit is near 1.1%. Unless noted, no rule for the calls is given here.
SMILES,MOR-DOR inv ag-1,OPRM1-OPRD1 ag,HTR5A ag ctr,HTR5A inv ag,MOR-DOR inv ag-2,HTR5A inv conf
CCN(CC(=O)Nc1ccc(OC)cc1)C(=O)Cc1coc2cc(C)c(C)cc12,5,-1,-2,6,nt,nt
C#CCOCCOCCOCCNc1nc(N2CCN(C(=O)[C@H](CCCN=C(N)N)n3cc(C(N)[C@@H](C)CC)nn3)CC2)nc(N2CCN(C(=O)[C@H](CCCCN)n3cc([C@@H](N)CC(N)=O)nn3)CC2)n1 (some centres undefined),21,-4,4,-20,nt,nt
COc1cc(C(=O)O/N=C2\C=CC(=O)C=C2C)cc(OC)c1OC,-11,2,2,-6,nt,nt
CC1Nc2ncnc(N3CCOCC3)c2N(Cc2ccccc2)C1=O (centres undefined),3,-1,-2,-5,nt,nt
CC(=O)N1CCc2c(sc(NC(=O)c3ccc([N+](=O)[O-])o3)c2C#N)C1,-40,6,-13,32*,24,-5
CN(Cc1ccc(C(C)(C)C)cc1)C(=O)c1ccc2c(c1)OCO2,-39,6,0,23,nt,nt
COc1cccc(CNC(=O)Cc2ccc(S(=O)(=O)N3CCOCC3)s2)c1,-13,2,-15,38*,49*,-5
COc1cc(/C=C2/SC(=S)N(c3c(C)n(C)n(-c4ccccc4)c3=O)C2=O)ccc1O,33,-7,-12,28*,-4,6
CCOC(=O)C(=O)/C(C#N)=C/Nc1ccccc1,15,-3,-6,13,nt,nt
CCCCOc1ccc(C(=O)NCC(=O)NCCOc2ccccc2OC)cc1,6,-1,-3,8,nt,nt
O=C1N[C@@H](Cc2ccccc2)COC(=O)[C@H](Cc2ccc(F)cc2)CC/C=C/C[C@@H]1CC(=O)N(CCO)Cc1ccccc1,2,0,-2,37*,-52,-8
COc1cccc(NC(=S)N/N=C2/CCCCc3ccccc32)c1,30,-5,-14,35*,-18,5
Cc1cccc2sc(N(CCCN(C)C)C(=O)c3ccc(S(=O)(=O)N4CCc5ccccc5C4)cc3)nc12,-102,18,4,-13,nt,nt
CCOc1ncccc1C(=O)NCCCSc1ccccc1,18,-4,4,-17,nt,nt
C=CCn1c(Cc2cccc3ccccc23)n[nH]c1=S,-4,1,-8,28*,2,2
CCOc1cc(N2CCOCC2)c(OCC)cc1NC(=O)c1oc2ccccc2c1C,-11,2,-8,24*,-30,4
CCSc1nc(C)cc(Oc2ccc(=O)n(C)n2)n1,3,-1,-2,89*,-192,-13
CCOC(=O)CCNC(=O)N1CCCC(Cc2ccccc2)(C(=O)OCC)C1 (centres undefined),4,-1,-8,24*,0,13
CC(C)(C)c1cc(C(=O)NNC(=O)Nc2ccccc2)n(Cc2ccccc2)n1,-56,11,9,-5,nt,nt
COc1ccc(C2(c3ccc(OC)cc3)NC(=O)N(CC(=O)Nc3cc(C)ccc3OC)C2=O)cc1,15,-3,-3,13,nt,nt
Cn1cccc1C(C#N)(CC#N)c1cccc(F)c1C#N (centres undefined),12,-3,0,0,nt,nt
CN1CCC(N(C)C(=O)c2sc3cc(F)ccc3c2Cl)CC1,0,0,0,-1,nt,nt
CCC(C)Sc1ccc([C@H]2N[C@@](Cc3ccccc3)(C(=O)OC)[C@H]3C(=O)N(CC)C(=O)[C@@H]23)cc1 (some centres undefined),-18,3,6,-7,nt,nt
COCCNC(=O)CSc1c2c(nc3ccc(Cl)cc13)CCCC2,7,-1,-4,43*,i,2
Oc1c(C(c2ccccn2)N2CCCCC2)cc(Cl)c2cccnc12 (centres undefined),-43,9,-10,29*,6,5
SMILES,MOR-DOR inv ag-1,OPRM1-OPRD1 ag,HTR5A ag ctr,HTR5A inv ag,MOR-DOR inv ag-2,HTR5A inv conf
CC(C)CC1Nc2ncnc(N3CCN(c4ccccn4)CC3)c2N(Cc2ccc(Cl)cc2)C1=O (centres undefined),-16,3,3,40*,-27,13
CC(=O)N1CCc2cc(Br)cc(S(=O)(=O)N3CCN(c4ccccn4)CC3)c21,8,-1,1,46*,-40,8
Cc1ccc2nc(N(CCCN(C)C)C(=O)c3ccc(S(=O)(=O)N4CCOCC4)cc3)sc2c1,21,-4,1,-4,nt,nt
C/C(=N\Nc1nc(N2CCOCC2)nc(N2CCOCC2)n1)c1cccs1,18,-3,-8,23*,-17,-7
Cc1ccccc1C1c2[nH]c3ccccc3c2C[C@H]2C(=O)N(C3CCN(Cc4ccccc4)CC3)CC(=O)N12 (some centres undefined),-11,2,-9,32*,-22,-3
CCc1c(C)sc(NC(=O)C2CC(c3c(F)cccc3Cl)=NO2)c1C#N (centres undefined),-12,2,-9,33*,-47,-8
CCN=c1scc(-c2cccs2)n1/N=C/c1cc(OC)ccc1O,-10,2,-5,-37,nt,nt
CC(C)c1ccc(/C=C2\SC(=O)N(CC(=O)NC3C=CS(=O)(=O)C3)C2=O)cc1 (centres undefined),2,0,4,-6,nt,nt
COc1ccc(C2=C3C(=O)OCC3Cc3ncn(Cc4ccccc4)c32)cc1 (centres undefined),6,-1,-1,-11,nt,nt
N/C(=N\OC(=O)CCN1C(=O)c2ccccc2C1=O)c1ccccn1,3,-1,2,47*,i,-14
O=C(CC12CCC(CC1)C2)NCc1ccc2c(c1)OCO2,-8,2,2,27*,i,6
CN(C)c1ccc(/C=C/c2ccc3ccccc3[n+]2C)cc1,23,-4,-11,29*,-2,28
CCOc1cc(/C=N/NC(=O)c2cccs2)cc([N+](=O)[O-])c1O,22,-4,-9,25*,55*,-4
O=C(COC(=O)C1CCCCC1)Nc1cccc(F)c1,-7,1,-3,12,nt,nt
Cc1ccc(NC(=S)NNC(=S)Nc2cccc(C(F)(F)F)c2)cc1,-5,1,0,-25,nt,nt
Cc1ccccc1NC(=O)C(C)n1c2ccccc2c2nc(=O)cc(C)n21 (centres undefined),3,-1,3,4,nt,nt
COc1ccc2cc(-c3ccon3)ccc2c1,1,0,1,-3,nt,nt
O=C1CCCN2N=C(SCC(=O)Nc3cccc(F)c3)SC2=N1,-9,2,3,-6,nt,nt
CN1C(=O)/C(=C/c2cc3c(cc2Br)OCO3)NC1=S,-8,2,-9,23*,i,-4
CS(=O)(=O)Nc1cccc(C2=NN(C(=O)c3ccco3)C(c3cccs3)C2)c1 (centres undefined),-10,2,-2,-10,nt,nt

# Screens from PubChem BioAssay.
